# Test results published in ChEMBL document CHEMBL1157539, “Thousands of chemical starting points for antimalarial lead identification” (Nature, 2010).
# Tested on: Plasmodium falciparum
# Assay: GSK_TCMDC: Inhibition of Plasmodium falciparum Dd2 in whole red blood cells, using parasite LDH activity as an index of growth. Test compounds present at 2uM
# Format: functional
row,Structure (SMILES),Inhibition
1,Cc1ccccc1C(=O)Nc1cccc(-c2nc3ncccn3c2C)c1,94%
2,COc1ccc(CNC(=O)NC2CCN(c3ccnc(Nc4cc(OC)c(OC)c(OC)c4)n3)C2)cc1 (stereo unspecified),90%
3,CN1CCN(c2cccc(NC(=O)c3ccc(-c4ccc(C#N)cc4)cc3)c2)CC1,7%
4,Cc1cc(NC(=O)c2cccs2)ccc1OC1CCN(Cc2ccc(C#N)cc2)CC1.O=C(O)C(F)(F)F,92%
5,CN1CCCC(COc2cc3c(cc2Br)CCN3C(=O)Nc2ccc(-c3ccncc3)c(Cl)c2)C1 (stereo unspecified),96%
6,COc1cc(Cn2ccc3c4c(N)nc(N)nc4ccc32)cc(OC)c1OC,97%
7,COc1ccc2nccc([C@@H](O)CN3CCC(NCCOc4ccncc4)CC3)c2c1.O=C(O)C(=O)O,0%
8,Cn1nc(-c2ccc(NC(=O)Nc3ccc4ccccc4c3)c(F)c2)c2cnc(NCCN3CCOCC3)nc21.O=C(O)C(F)(F)F,3%
9,Fc1ccc2[nH]c(-c3ccc(-c4ccc(CN5CCN(c6ccncc6)CC5)cc4)cc3)nc2c1.O=C(O)C(F)(F)F,100%
10,Cc1ccc(CNC(=O)[C@H](CCCN)Nc2cc(C)nc(Nc3ccccc3)n2)cc1.O=C(O)C(F)(F)F,0%
11,Cc1ccc(NC(C)C(=O)Nc2ccc(C#N)cc2)cc1S(=O)(=O)N1CCCCC1 (stereo unspecified),92%
12,CCOc1c(CCNCCCCNCCc2ccc3ccccc3c2OCC)ccc2ccccc12.CS(=O)(=O)O,87%
13,COc1cc(CNCCCNc2nc(=O)c3sccc3[nH]2)c2[nH]cc(Cl)c2c1.CS(=O)(=O)O,0%
14,COc1ccc2c(=O)c(I)c(C)[nH]c2c1,96%
15,COCCNc1nc(N2CCC(CNC(=O)c3ccc(-c4ccc(C(=O)N(C)C)cc4C)cc3)CC2)nc2cc(OC)c(OC)cc12,97%
16,CCCc1ccc(NC(=O)c2cccc(CN3CCCN(Cc4cccc(O)c4)CC3)c2)cc1.O=C(O)C(F)(F)F,40%
17,Cc1cc(C2CCN(CCCCNC(=O)c3ccc(NC(=O)c4ccc(Cl)cc4)cc3)CC2)c(C)cc1OCc1ccccn1.Cl,65%
18,COc1ccc(CNC(=O)NC2CCN(c3ccnc(Nc4ccc(F)cc4)n3)C2)cc1 (stereo unspecified),78%

row,Structure (SMILES),Inhibition
1,Cc1ccc(Oc2ccc(CNc3nc(Nc4cccc(F)c4)nc(Nc4cccc(F)c4)n3)cc2)cc1,0%
2,CN1CC[C@@H](Oc2cc(NC(=O)Nc3ccc(Cl)c(C(F)(F)F)c3)ccc2Cl)C1,68%
3,Cc1[nH]c2ccc(C#N)cc2c(=O)c1Br,61%
4,Cc1[nH]c(C)c(-c2ccc(-c3ccccc3F)nc2)c(=O)c1Br,97%
5,O=C(NC1CCCCN(Cc2ccccc2O)C1)c1ccc(-c2ccccc2)cc1.O=C(O)C(F)(F)F (stereo unspecified),61%
6,CCCn1c(O)nnc1SCC(=O)Nc1cc(Cl)ccc1Cl,53%
7,CCN1CCC(NCc2ccc(-c3ccc(Cl)cc3)cc2)CC1,33%
8,NCC1CCCN1Cc1ccc(-c2cccc(-c3nc4cc(C(F)(F)F)ccc4[nH]3)c2)cc1.O=C(O)C(F)(F)F (stereo unspecified),97%
9,Cn1nccc1C(=O)NCCNCc1ccc(-c2cccc(-c3nc4cc(C(F)(F)F)ccc4[nH]3)c2)cc1.O=C(O)C(F)(F)F,99%
10,Cc1ccc(Nc2nccc(N(C)c3ccc4c(c3)nc(NC(=O)Cc3ccc(Cl)c(Cl)c3)n4C)n2)cc1S(N)(=O)=O.O=C(O)C(F)(F)F,60%
11,C=CCOc1ccc2ccccc2c1CNCCCCCCNCc1c(OCC=C)ccc2ccccc12.CS(=O)(=O)O,98%
12,O=C(NCCN1CCOCC1)c1ccc(-c2ccc(CNCCCc3ccccc3)cc2)nc1.O=C(O)C(F)(F)F,10%
13,CC(C)NCc1ccc(-c2cccc(NC(=O)c3cccc(C#N)c3)c2)cc1.O=C(O)C(F)(F)F,78%
14,COc1ccc2nccc([C@@H](O)CN3CCC(NS(=O)(=O)c4cc5c(cc4Cl)SCC(=O)N5)CC3)c2c1.O=C(O)C(=O)O,0%
15,O=C(NC1CCN(Cc2ccccc2)C1)c1ccc(Nc2ccc(Br)cc2)nc1.O=C(O)C(F)(F)F (stereo unspecified),21%
16,Cc1cc(CNCCCCCCNCc2ccc(Cl)cc2)ccc1O,0%
17,O=C(Nc1ccc2c(c1)OCO2)c1cc(-c2cccnc2)nc2ccc(Cl)cc12,41%
18,O=C(Nc1ccc(C(F)(F)F)cc1)c1ccc(S(=O)(=O)NCC2CCCN(CC3CCCCC3)C2)cc1.O=C(O)C(F)(F)F (stereo unspecified),0%
